Data: PubChem BioAssay (NCATS)
Inconclusive results are not listed. Calls of active or inactive are those of the source. Unless noted, calls come from the whole dose curve; as a rule, active = well fitted curve in the direction sought with a large enough effect; inconclusive = small, poorly fitted or top-dose-only effect, or another doubt; inactive = no such curve, though single readings can be large; an effect the other way counts as inactive or inconclusive.

Columns and labels:
[1] = Primary qHTS for small molecule stabilizers of the endoplasmic reticulum resident proteome: Secreted ER Calcium Modulated Protein (SERCaMP) assay (AID 1508630); note: % is set by controls: 0 for no effect and ±100 for the full control effect
How it was run: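 GLuc-SERCaMP-expressing SH-SY5Y cells, pretreated 16 h with compound, are challenged with thapsigargin to empty ER calcium stores; after 4 h, coelenterazine is added directly to the medium and luminescence is imaged.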

[2] = target: Cytochrome P450 2D6 (Homo sapiens) (UniProt P10635); assay: Cytochrome P450 family 2 subfamily D member 6 (CYP2D6) small molecule antagonists: luciferase biochemical (cell-free) qHTS assay (AID 1645840; active = well fitted curve in the direction sought with a large enough effect in the repeat runs; an effect the other way counts as inactive or inconclusive; note: nearly all actives have a fitted effect of over 55% in size; note: potency is the fitted concentration of half-maximal effect)
Chain of Cytochrome P450 2D6 (Homo sapiens) (P10635 whole entry, looked up): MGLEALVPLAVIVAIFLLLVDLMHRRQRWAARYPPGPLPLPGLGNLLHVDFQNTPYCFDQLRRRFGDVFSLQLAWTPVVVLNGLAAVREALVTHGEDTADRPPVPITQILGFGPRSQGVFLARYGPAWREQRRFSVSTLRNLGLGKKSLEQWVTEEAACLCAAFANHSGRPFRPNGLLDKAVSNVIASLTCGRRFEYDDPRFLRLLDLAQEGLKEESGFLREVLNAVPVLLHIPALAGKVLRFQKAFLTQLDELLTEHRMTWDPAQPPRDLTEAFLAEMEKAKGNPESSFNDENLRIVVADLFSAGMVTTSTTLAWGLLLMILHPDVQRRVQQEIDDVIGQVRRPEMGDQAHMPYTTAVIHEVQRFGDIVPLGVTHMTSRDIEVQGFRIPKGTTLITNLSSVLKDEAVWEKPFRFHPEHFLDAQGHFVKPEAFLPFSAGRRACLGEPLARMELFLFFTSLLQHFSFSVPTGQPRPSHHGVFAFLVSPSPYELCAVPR
How it was run: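 P450-Glo luminescent screen: recombinant CYP2D6 enzyme–proluciferin substrate mix preincubated with compound 10 min at room temperature, then NADPH regeneration added for 1 h at room temperature. Detection reagent added for 20 min; luciferin light read as relative luminescence units.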

[3] = target: Cytochrome P450 2C9 (Homo sapiens) (UniProt P11712); assay: Cytochrome P450 family 2 subfamily C member 9 (CYP2C9) small molecule antagonists: luciferase biochemical (cell-free) qHTS assay (AID 1645842; active = well fitted curve in the direction sought with a large enough effect in the repeat runs; an effect the other way counts as inactive or inconclusive; note: nearly all actives have a fitted effect of over 55% in size; note: potency is the fitted concentration of half-maximal effect; for activity change, negative = inhibition: % is set by controls: 0 for no effect and ±100 for the full control effect)
Chain of Cytochrome P450 2C9 (Homo sapiens) (P11712 whole entry, looked up): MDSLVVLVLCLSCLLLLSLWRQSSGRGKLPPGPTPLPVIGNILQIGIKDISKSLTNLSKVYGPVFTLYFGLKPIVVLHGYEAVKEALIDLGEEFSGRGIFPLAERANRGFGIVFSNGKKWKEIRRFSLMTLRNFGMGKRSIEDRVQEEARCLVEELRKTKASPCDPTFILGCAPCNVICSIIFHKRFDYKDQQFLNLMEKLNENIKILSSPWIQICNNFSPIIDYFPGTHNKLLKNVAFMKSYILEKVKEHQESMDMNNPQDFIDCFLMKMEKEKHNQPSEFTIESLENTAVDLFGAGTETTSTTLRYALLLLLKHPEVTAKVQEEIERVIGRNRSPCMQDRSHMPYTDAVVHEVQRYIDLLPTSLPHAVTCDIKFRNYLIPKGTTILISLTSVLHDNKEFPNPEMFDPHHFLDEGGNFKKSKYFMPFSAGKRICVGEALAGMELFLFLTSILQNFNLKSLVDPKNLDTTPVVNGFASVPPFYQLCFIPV
How it was run: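 Luminescence, after 20 min with luciferin detection reagent, reflected CYP2C9 turnover during a 1 h NADPH-driven reaction at 37C. Enzyme-substrate mix contained 0.4% bovine serum albumin and was preincubated with compound 10 min at room temperature.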

Papain (Carica papaya) = Papain (Carica papaya) (UniProt P00784); assay: Primary qHTS assay for inhibitors of the protease papain (AID 1645873);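 note: papain turnover of Z-FR-AMC read as the AMC fluorescence gain over 10 min; % is set by controls: 0 for no effect and ±100 for the full control effect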
Chain of Papain (Carica papaya) (P00784 whole entry, looked up, the tested form may be a part): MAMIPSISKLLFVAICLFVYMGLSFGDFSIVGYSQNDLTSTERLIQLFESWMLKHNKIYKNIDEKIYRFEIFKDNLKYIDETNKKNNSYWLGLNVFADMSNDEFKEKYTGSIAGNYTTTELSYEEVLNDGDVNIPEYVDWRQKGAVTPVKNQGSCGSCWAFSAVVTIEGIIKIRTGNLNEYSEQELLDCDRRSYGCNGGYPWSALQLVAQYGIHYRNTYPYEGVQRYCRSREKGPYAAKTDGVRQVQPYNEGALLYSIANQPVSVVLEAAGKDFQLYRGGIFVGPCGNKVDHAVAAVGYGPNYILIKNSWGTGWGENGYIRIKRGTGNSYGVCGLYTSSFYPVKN

[4] = Primary qHTS for inhibitors of nuclear receptor binding SET domain protein 2 (NSD2) in an isogenic RCH-ACV NSD2 p.E1099K mutant (9B) (AID 1645876); note: nearly all actives have a fitted effect of over 70% in size; note: potency is the fitted concentration of half-maximal effect
[5] = Primary qHTS for inhibitors of nuclear receptor binding SET domain protein 2 (NSD2) in an RCH-ACV wild type WT cells (2C) (AID 1645877); note: nearly all actives have a fitted effect of over 70% in size; note: potency is the fitted concentration of half-maximal effect
[6] = Confirmatory qHTS for small molecule stabilizers of the endoplasmic reticulum resident proteome: Secreted ER Calcium Modulated Protein (SERCaMP) assay (AID 1508628);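 note: SH-SY5Y cells given compound 16 h then thapsigargin 100 nM for 4 h; % is set by controls: 0 for no effect and ±100 for the full control effect; nearly all actives have a fitted effect of over 40% in size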
How it was run: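 We seeded SH-SY5Y-GLuc-SERCaMP cells, added compounds (three concentrations in the primary run, eleven up to 76.6 uM in confirmation), incubated 16 h, depleted ER calcium with thapsigargin, and read luciferase 4 h later.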

[7] = Cytotoxicity counterscreen for inhibitors of SARS-CoV-2 cell entry (AID 1645845; calls by dose curve; note: nearly all actives have a fitted effect of over 50% in size; note: potency is the fitted concentration of half-maximal effect)
How it was run: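 48 h compound treatment (after 1 h preincubation), HEK293-ACE2 cells, 37 C/5% CO2; ATP luminescence endpoint; normalized to cell wells and media blanks.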

[8] = Primary qHTS to identify inhibitors of SARS-CoV-2 cell entry (AID 1645846; calls by dose curve; note: nearly all actives have a fitted effect of over 45% in size); conditions: activity change, negative = inhibition: at 57.1 µM (top of the series) unless noted
How it was run: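 Entry measured by luciferase signal 48 h after adding SARS-CoV-2-S pseudotyped MLV particles to HEK293-ACE2 cells preincubated 1 h with compounds. Normalisation: bald particles and spike particles.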

[9] = A High-Content qHTS Against Drug Library for the Identification of Small Molecules that Inhibit DYT1 Early Onset Primary Dystonia-Associated Cell Pathology (AID 1645839; calls by dose curve)
How it was run: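 In this high-content image screen, delE TorsinA mislocalization in inducible Flp-In 293 cells is scored as %pathology, with cell count serving as the counterscreen. Compound exposure lasts 48 h under tetracycline induction in reduced-serum medium.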

[10] = target: Cytochrome P450 3A4 (Homo sapiens) (UniProt P08684); assay: Cytochrome P450 family 3 subfamily A member 4 (CYP3A4) small molecule antagonists: luciferase qHTS assay (AID 1645841; active = well fitted curve in the direction sought with a large enough effect in the repeat runs; an effect the other way counts as inactive or inconclusive; note: nearly all actives have a fitted effect of over 45% in size)
Chain of Cytochrome P450 3A4 (Homo sapiens) (P08684 whole entry, looked up): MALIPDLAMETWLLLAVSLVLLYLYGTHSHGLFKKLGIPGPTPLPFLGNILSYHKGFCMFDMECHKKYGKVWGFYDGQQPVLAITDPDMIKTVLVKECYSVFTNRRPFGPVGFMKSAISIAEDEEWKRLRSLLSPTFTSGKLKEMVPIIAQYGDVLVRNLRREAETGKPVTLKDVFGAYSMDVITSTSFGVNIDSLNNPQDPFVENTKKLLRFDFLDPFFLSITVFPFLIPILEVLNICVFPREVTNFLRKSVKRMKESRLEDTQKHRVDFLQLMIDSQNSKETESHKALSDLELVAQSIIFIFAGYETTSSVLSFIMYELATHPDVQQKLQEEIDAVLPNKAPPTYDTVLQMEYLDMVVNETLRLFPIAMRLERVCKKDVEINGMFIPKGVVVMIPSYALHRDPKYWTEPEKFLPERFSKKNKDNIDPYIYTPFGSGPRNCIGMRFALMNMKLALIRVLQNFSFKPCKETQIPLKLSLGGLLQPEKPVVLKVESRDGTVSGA
How it was run: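 Luminescent CYP3A4 activity readout: compounds plus enzyme-substrate mix 10 min at room temperature, reaction started with NADPH regenerating system for 1 h, stopped with detection reagent, read after 20 min. Ketoconazole served as control.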

[11] = Counterscreen qHTS for small molecule stabilizers of the endoplasmic reticulum resident proteome: GLuc-NoTag assay (AID 1508627);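 note: SH-SY5Y cells given compound then 100 nM thapsigargin to empty ER calcium; 0% = thapsigargin alone and -100% = DMSO vehicle control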
How it was run: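 Luminescence of Gaussia luciferase secreted into the medium (coelenterazine, 0.07x final, unlysed cells) was the read-out. Human SH-SY5Y neuroblastoma cells constitutively secreting untagged GLuc received compound for 19 h, then 100 nM thapsigargin for 4 h.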

[12] = Cell Viability qHTS for small molecule stabilizers of the endoplasmic reticulum resident proteome (AID 1508629); conditions: cell viability counter-screen, 100 nM thapsigargin for final 4 h;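 note: human SH-SY5Y neuroblastoma cells carrying the GLuc-SERCaMP reporter; compound exposure about 46 h in total before the viability read; % is set by controls: 0 for no effect and ±100 for the full control effect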

c1ccc2c(c1)OCC(C1=NCCN1)O2 (centres undefined)
inactive: outcome [1] | Potency [3] | Potency (Papain (Carica papaya))
active: Potency [2] 19.5 µM | Potency [4] 9.44 µM | Potency [5] 7.5 µM

COC[C@@H](NC(C)=O)C(=O)NCc1ccccc1
inactive: Potency [6] | outcome [1] | Potency [2] | Potency [3] | Potency [7] | Potency [8] | Potency [4] | Potency [5]

Cc1cccc(C)c1NC1=NCCCS1
active: Potency [2] 15.5 µM
-11.5%: activity change, negative = inhibition [8]
inactive: outcome [1] | Potency [9] | Potency [3] | Potency [7] | Potency (Papain (Carica papaya)) | Potency [4] | Potency [5]

CNC(=O)c1ccc(N2C(=S)N(c3ccc(C#N)c(C(F)(F)F)c3)C(=O)C23CCC3)cc1F
active: Potency [3] 16.9 µM | Potency [5] 16.6 µM
inactive: outcome [1] | Potency [2] | Potency [7]
-17.3%: activity change, negative = inhibition [8]

Cc1ccc2c(c1)C1CN(C)CCC1N2 (centres undefined)
active: Potency [2] 4.25 µM
inactive: outcome [1] | Potency [3] | Potency [4] | Potency [5]

C[C@]12CC[C@H]3[C@@H](CCC4=CC(=O)CC[C@@H]43)[C@@H]1CC[C@@H]2OC(=O)CCc1ccccc1
active: Potency [3] 27.5 µM
inactive: outcome [1] | Potency [9] | Potency [2] | outcome [10] | Potency [7] | Potency [5]

CCCN1CCC[C@@H]2Cc3[nH]ncc3C[C@H]21
inactive: outcome [1] | Potency [9] | Potency [2] | Potency [3] | Potency (Papain (Carica papaya)) | Potency [4] | Potency [5]

CCN(CC)CCOC(=O)C(O)(c1ccccc1)c1ccccc1
inactive: Potency [11] | Potency [6] | max response [12] 31.2% | Potency [3] | Potency [4] | Potency [5]
active: Potency [2] 5.49 µM

COc1ccc(Cc2nccc3cc(OC)c(OC)cc23)cc1OC
inactive: outcome [1]
active: Potency [2] 4.9 µM | Potency [3] 9.77 µM | Potency [7] 7.94 µM | Potency [4] 11.8 µM | Potency [5] 5.25 µM

CN(C)CCc1ccc(O)cc1
inactive: outcome [1] | Potency [9] | Potency [2] | Potency [3] | Potency [4] | Potency [5]

CC1OC(C)OC(C)O1 (centres undefined)
inactive: outcome [1] | Potency [2] | Potency [3] | Potency [4] | Potency [5]

c1ccc2c(c1)Nc1ccccc1S2
inactive: outcome [1] | Potency [9] | Potency [2] | Potency [3] | Potency [8] | Potency [4] | Potency [5]
